TexasRed fluor: Total Fluorescence Counterscreen for Inhibitors of the Interaction of Thyroid Hormone Receptor and Steroid Receptor Coregulator 2; TRb/SRC2 Texas Red total fluorescence interference; Potency, µM (doses to about 106 µM), for inactives: at the highest dose fluorescence change, negative = quenching; 0.29% of 280,000 active; active = well fitted curve in either direction with a large enough effect; inconclusive = small, poorly fitted or top-dose-only effect; also: potency is read from the fitted curve at half-maximal effect
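Human TRb ligand-binding domain at 0.6 uM with 20 nM Texas Red SRC2 peptide in Tris buffer containing 1 uM T3 and 5% DMSO, incubated with compound 5 h at ambient temperature. Total fluorescence (555/632 nm) calculated as parallel + 2 × perpendicular.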
Tau fluor counter: Counterscreen qHTS for Inhibitors of Tau Fibril Formation, Fluorescence Polarization | AID 1463, 2008 | 0.93% of 280,000 active | tau K18 P301L Alexa594 fluorescence, heparin fibrillization | Potency, µM (titrated, usually from 57.7 µM), without a hit: top-dose activity change, negative = decrease; also: potency is read from the fitted curve at half-maximal effect; nearly all actives have a fitted effect of over 55% in size
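Human K18 P301L tau (15 uM unlabeled plus 0.24 uM Alexa 594-labeled, final) in 100 mM sodium acetate pH 7 was mixed with compound and 20 uM heparin and incubated 6 hr at 37 C.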
TRb-SRC2 inh: qHTS for Inhibitors of the Interaction of Thyroid Hormone Receptor and Steroid Receptor Coregulator 2; Potency, µM (doses to about 106 µM), inactives show top-dose activity change, negative = inhibition, usual class: inhibitors; Thyroid hormone receptor beta (Homo sapiens), P10828; TRbeta-SRC2 peptide binding, fluorescence polarization; receptor liganded with 1 µM T3; 0.065% of 280,000 active; AID 1469, 2008;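 also: potency is read from the fitted curve at half-maximal effect; plate controls were bound peptide for no effect and peptide without receptor for full effect; nearly all actives have a fitted effect of over 50% in size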
Target sequence (P10828 whole entry, looked up): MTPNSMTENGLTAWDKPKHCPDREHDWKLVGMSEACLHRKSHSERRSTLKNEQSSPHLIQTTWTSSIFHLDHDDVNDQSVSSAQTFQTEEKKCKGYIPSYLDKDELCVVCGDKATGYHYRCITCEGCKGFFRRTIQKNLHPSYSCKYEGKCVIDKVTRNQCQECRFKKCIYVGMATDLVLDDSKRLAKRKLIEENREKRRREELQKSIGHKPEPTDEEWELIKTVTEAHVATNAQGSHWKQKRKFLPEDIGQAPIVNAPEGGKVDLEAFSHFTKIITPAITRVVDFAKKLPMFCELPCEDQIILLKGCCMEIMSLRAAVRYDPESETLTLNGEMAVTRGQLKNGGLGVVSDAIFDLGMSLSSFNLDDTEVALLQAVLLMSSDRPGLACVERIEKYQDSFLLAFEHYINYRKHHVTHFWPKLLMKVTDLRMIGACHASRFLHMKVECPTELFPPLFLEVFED
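Polarization signal, normalized between peptide-alone and full complex controls, measured compound effects on T3-liganded human TRb LBD (0.6 uM) binding 20 nM Texas Red SRC2 peptide after 5 hr.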
PNC inhibitor: High Content Assay for Compounds that inhibit the Assembly of the Perinucleolar Compartment; activity change (PNC), negative = inhibition, % at 10 µM; 3.1% of 140,000 active; PC3M PTB-GFP, PNC prevalence imaging, 16 h; active compounds read low; AID 2417, 2010;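 active = readout at or below -70, meaning at least 70% loss of cells showing the perinucleolar compartment, a nuclear body marking cancer cells; inconclusive = readout between -30 and a set limit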;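 also: plate controls were DMSO wells for no effect and camptothecin positive control wells for full effect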
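Read-out is percentage of cells bearing a perinucleolar compartment, from automated 20x imaging of fixed, Hoechst-stained PC3M PTB-GFP cells. Cells were seeded 4 h, then exposed 16 h to compound (23 nl of library stock) in duplicate plates.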
Tau fibril ThT: qHTS for Inhibitors of Tau Fibril Formation, Thioflavin T Binding; 2.1% of 270,000 active; recombinant tau K18 P301L, heparin-induced fibrillization, ThT fluorescence; Potency, µM (highest dose often 57.4 µM), for the others: at the top dose activity, negative = inhibition, hits mostly inhibitors; also: potency is read from the fitted curve at half-maximal effect; nearly all actives have a fitted effect of over 55% in size
Target sequence (P10636 561-689 P618L limits assumed): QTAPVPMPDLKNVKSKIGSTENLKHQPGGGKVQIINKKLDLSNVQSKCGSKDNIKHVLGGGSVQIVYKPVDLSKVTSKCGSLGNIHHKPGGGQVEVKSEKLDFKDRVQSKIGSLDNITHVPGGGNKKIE
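ThT emission at 510 nm, taken 1 hr after adding 30 uM dye, quantifies aggregates formed when 20 uM heparin acts on human tau K18 P301L for 6 hr at 37 C.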
Tau FP inhib: qHTS for Inhibitors of Tau Fibril Formation, Fluorescence Polarization. K18 P301L tau heparin fibrillization, Alexa594 FP, 6 h. Microtubule-associated protein tau (Homo sapiens), P10636. 0.39% of 280,000 active. Potency, µM (top dose mostly 57.7 µM), for inactives: at the highest dose activity, negative = inhibition, usual class: inhibitors; also: potency is read from the fitted curve at half-maximal effect; nearly all actives have a fitted effect of over 55% in size
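FP of Alexa 594-tau after heparin (20 uM) induction. Substrate: human K18 P301L, 15 uM unlabeled, 0.24 uM labeled. Buffer 100 mM sodium acetate pH 7. 6 hr, 37 C.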
Numbers without * were called inactive; ? = inconclusive; · = no result given; [ ] = remark or other dose. Hits are enriched below; roughly 4.6% of the tested compounds scored in any of these assays. Unless noted, calls follow the shape of the dose curve; as a rule, active = well fitted curve in the direction sought with a large enough effect; inconclusive = small, poorly fitted or top-dose-only effect, or another doubt; inactive = no such curve, though single readings can be large; an effect the other way counts as inactive or inconclusive. Unless noted, % is scaled to controls: 0 for no effect and ±100 for the full control effect.

SMILES | TexasRed fluor | Tau fluor counter | TRb-SRC2 inh | PNC inhibitor | Tau fibril ThT | Tau FP inhib
CS(=O)(=O)N(CC(=O)NCCSCc1ccccc1)c1ccc2c(c1)OCO2 | -1.2% | -14.9% | -5.1% | · | -10.1% | 1.9%
COc1ccc(C(=O)Nc2nc(-c3cccs3)cs2)cc1 | -0.3% | ? | 10.5% | 23.4 | ? | ?
CC(C)OC(=O)c1sc2nc(-c3ccccc3)ccc2c1N | -0.8% | ? | -16.3% | -100.0* | -9.9% | 0.9%
O=C(Nc1c(-c2cccs2)nc2ccccn12)c1ccccc1F | -3.6% | -9.4% | 2.5% | · | -8.2% | 11.9%
CCOC(=O)c1ccccc1NC(=O)NC(C)c1c(-n2cccc2)sc(C)c1C (stereo not given) | 22.4µM*[quencher] | -6.5% | -14.3% | · | -2.4% | -9.1%
CC(=O)c1cccc(NC(=O)C2CCN(S(=O)(=O)c3ccccc3)CC2)c1 | -1.1% | -16.2% | -3.2% | 0.0 | -5.2% | -11.3%
CS(=O)(=O)c1nc(-c2ccccc2)cc(C(F)(F)F)n1 | -4.7% | 2.4% | 2.2% | -100.0* | 7.4% | -5.9%
COc1cc(NC(=O)C(=O)NNC(=O)C2CCCCC2)c(OC)cc1Cl | -1.4% | -4.3% | 0.3% | -94.6* | -10.6% | 5.5%
O=C(/C=C/c1cccs1)c1ccc([N+](=O)[O-])cc1 | -3.0% | -16.2% | -4.2% | · | ? | 12.0%
CCOC(=O)C1CCN(C(=O)Nc2ccc3nc(-c4ccco4)c(-c4ccco4)nc3c2)CC1 | ? | ? | 3.2% | ? | 3.16µM* | ?
Cc1cc(C)cc(Nc2cc(C(=O)NCCCN(C)C3CCCCC3)c3ccccc3n2)c1 | -0.7% | 3.16µM*[quencher] | -2.8% | · | ? | 3.6%
CCSc1nnc2c(n1)OC(c1ccc(C(=O)O)cc1)N(C(C)=O)c1ccccc1-2 (stereo not given) | -2.1% | 3.7% | 0.9% | 33.2 | -1.9% | 2.1%
Cc1ccccc1C(=O)NC1(C(F)(F)F)N=C(c2ccccc2)N(Cc2ccccc2)C1=O (stereo not given) | 10µM*[quencher] | ? | -3.1% | · | ? | -1.2%
CCOC(=O)Cn1c2[n+](c3ccccc31)CC(O)CS2 (stereo not given) | 3.3% | 7.0% | 2.0% | 25.6 | -2.0% | 4.1%
COCCN(CCOC)c1cc(C)c(C#N)c2nc3ccccc3n12 | -6.1% | -8.9% | -4.6% | -95.0* | ? | -0.8%
O=C(O)c1cccc(Cn2c(Cl)c(/C=N/NC(=O)c3ccccc3)sc2=O)c1 | -0.1% | -0.4% | -4.7% | 28.7 | -9.7% | -5.6%
Cc1ccc(C)c(NC(=S)NNC(=O)c2csc(C(C)C)c2)c1 | -1.2% | -16.0% | -0.7% | -118.9* | ? | 11.5%
O=C(CCCOc1ccc(Cl)cc1Cl)Nc1cccnc1 | -0.6% | -16.0% | -2.9% | 6.2 | -12.5% | 1.1%
Cc1nnc(C)n1/N=C/c1cc(Br)ccc1O | -0.4% | -7.6% | 8.1% | ? | -9.7% | -3.1%
Cc1cc(C(=O)Nc2sc3c(c2C#N)CCCC3)no1 | 2.4% | -8.8% | -2.4% | -12.8 | -19.7% | -1.9%
COc1ccc(C(=O)c2sc3nc(-c4ccccc4)ccc3c2N)cc1 | -2.4% | 10µM*[quencher] | 7.2% | -13.9 | ? | -17.9%
Cc1cccc(NC(=O)C2CCCN(S(=O)(=O)c3cccc4nonc34)C2)c1 (stereo not given) | 0.5% | -13.7% | -4.5% | · | -1.0% | -8.5%
Cc1ccc(C)c(S(=O)(=O)Nc2ccc(O)c(Sc3ncn[nH]3)c2)c1 | 2.6% | -22.6% | -1.2% | · | · | -5.4%
CCN(CC)S(=O)(=O)c1ccc(C(=O)NCCc2cc3c(OC)ccc(OC)c3[nH]c2=O)cc1 | -1.2% | -13.9% | -5.9% | ? | -27.6% | 11.4%
O=C(O)/C=C/c1cn(-c2ccccc2)nc1-c1ccc(-c2ccc([N+](=O)[O-])cc2)o1 | -7.8% | ? | -4.0% | · | 1.12µM* | -1.2%
SMILES | TexasRed fluor | Tau fluor counter | TRb-SRC2 inh | PNC inhibitor | Tau fibril ThT | Tau FP inhib
Cc1c(-c2ccccc2)oc2nc3c(c(=O)n(C)c(=O)n3C)n12 | -0.2% | -0.3% | 8.4% | -16.1 | -7.6% | 6.9%
O=C(O)C/C(=C\c1ccc(N2CCOCC2)c([N+](=O)[O-])c1)c1nc2ccccc2s1 | -4.1% | -13.0% | -0.6% | · | 14.1µM* | -2.5%
COc1ccc(NC(=O)CC2Nc3cc(C)c(C)cc3NC2=O)c([N+](=O)[O-])c1 (stereo not given) | 0.5% | ? | -6.7% | · | 11.2µM* | ?
Cc1ccc(Cl)cc1N1CCN(CCCNC(=O)Cn2ncc3c([nH]c4ccccc43)c2=O)CC1 | ? | 1.5% | -2.5% | · | 8.8% | -12.2%
CCc1nnc(NC(=O)NCN2C(=O)C3C4C=CC(C4)C3C2=O)s1 (stereo not given) | -1.1% | 1.5% | 5.1% | 13.9 | 1.4% | 2.4%
Cc1cc(=O)oc(C)c1C(=O)OCC(=O)c1ccc(Br)cc1 | 1.9% | -13.9% | -15.2% | -89.9* | ? | -4.1%
Nc1ccc(Oc2ccc3nc(-c4ccccc4)c(-c4ccccc4)nc3c2)cc1 | -1.5% | 14.1µM*[quencher] | -12.9% | 37.1 | -9.4% | 11.0%
CCOc1ccc(OCC)c(NC(=O)CN2CCN(C(=O)c3ccco3)CC2)c1 | -1.7% | -6.2% | -4.2% | 9.4 | -9.9% | -2.9%
Cc1ccc(S(=O)(=O)/N=C2/C=C(Sc3ncn[nH]3)C(=O)c3ccccc32)c(C)c1 | -14.7% | ? | 28.2µM* | 17.3 | 10µM* | 28.2µM*
CCCNC(=O)c1c[nH]c2ccc(S(=O)(=O)N(C)c3ccc(OCC)cc3)cc2c1=O | -7.0% | ? | 0.0% | 22.0 | -1.9% | 14.1µM*
CN(C)c1ccc(/C=N/NC(=O)c2cnc3ccccc3c2)cc1 | 3.0% | -21.7% | -1.3% | · | 0.631µM* | -1.5%
COC(=O)C(C)Sc1nc(NCc2ccccc2)nc(N(C)C)n1 (stereo not given) | -1.4% | -12.8% | -5.5% | · | -3.8% | -9.8%
CC(C)(C)c1ccc(-c2nc(N)nc(N)n2)cc1 | -4.3% | -2.9%[11.6 µM] | 2.2% | · | · | 0.7%[11.6 µM]
CCCc1cc(=O)[nH]c(SCC(=O)N(C)CC(=O)Nc2ccc(C)cc2)n1 | 3.7% | 2.4% | 0.8% | -115.1* | 2.1% | -2.1%
CCCCC(=O)Nc1nc(C)c(-c2csc(Nc3cc(OC)ccc3OC)n2)s1 | -7.2% | 15.8µM*[quencher] | -10.6% | -16.3 | ? | ?
N#C/C(=C\c1ccc(OC(=O)c2cccs2)cc1)c1nc2ccccc2[nH]1 | -2.5% | 8.7% | 5.3% | 17.1 | 9.4% | 3.9%

Screening results (PubChem BioAssay)
